# Assay results reported in the supplement of paper PMC6555819.
# Test system: RARa:RXR (NR concentration 270 nM, RXRa partner concentration 90 nM)
# Assay: PBM binding z-score (relative to random genomic background probes); higher = stronger binding; sequences stand for … in GC…GCGATTGACAGCGTAGAATGAAGG
# Summary of the method: (§1)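 Random background probes are the reference for binding z-scores. These scores derive from regression-normalized fluorescence on custom Agilent 4×180K protein-binding microarrays incubated 1 h with ligand-free nuclear receptor dimers. Binding was detected with antibodies against each partner (one per run).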
row,Sequence,PBM binding z-score
1,CAAGCTAGGTCAAGAGGTCAAAGTCCGCTTCCCG,7.58
2,TTACCAAGGTGAAAGGTCGTTGAGGCACGCCTTG,6.03
3,CCTGCTAGGTCTATGGTCAGCTAAAGCAGCTCGC,-0.37
4,AGTCATAGTTCACTAGGTAACGTAAGATTCAGCT,1.21
5,ACTAGTTGGTAAGCTGAGGTCACACACAATTCGG,4.42
6,GCTGCTAGGTCAGGTTGGTCGGCTAACGGGTACG,0.317
7,CCTACTGGGCCAAGGTCTTTGATCAGTCAAAGCA,-0.344
8,ATATGAAGGTTATCGGGTCATTCAGTTTGCGCAT,4.44
9,GCTGCTAGGTCAGGTTGGTCTGCTAACGGGTACG,0.971
10,CTCGAAAGGTCGGTTGAGGTGAGTAAACGGATAA,2.19
11,CGTCGGAGGACAGAAGGTCAGAGCTGTCCGCTTT,1.84
12,AGTCAAAGTTCACGAGGTAACGTAAGATTCAGCT,4.95
13,ATATGTAGCTTAAGGGTCATTCAGGTTGGTTCGC,4.2
14,CCGACTGGGCCATTCAGAGGTCATTGATCATATG,4.62
15,ATCTCTAGGTAAAGTTCAGCGAAAGATCGATAGA,2.06
16,CGTCCAAGGTCAGCAGGTCACTGAAAGCGACGTG,6.22
17,TAGCCTAGGTCAGATCGGGGCAGTATACGCTATA,0.828
18,CGTCCAAGGTCAACAGGTCAGTGAAAGCGACGTG,5.92
19,CGTCAAAGTTCAACTAAGTTAACGTAAAGCACGC,4.09
20,TCTAGGAGGACACGAAGGTCAGAGCTTTCCAGAG,1.83

row,Sequence,PBM binding z-score
1,AGTCAAAGTTCACGACGAGGTAACGTAAAGCACG,5
2,CAAACTAGGTCACGAAAGGTCAACGTCGAATGAC,7.97
3,AGTCAAATTTCACTAGGTAACGTAAGATTCAGCT,0.0458
4,CGAACTAGGTCAGAACAGGACAGTTAAGGATGAT,1.41
5,GATACAGAGTCAGCTAGAGGCCAGAGTATGGAAA,-0.487
6,CCCCGGAGGACAGAAGGTCAGAGCTGTCCGCTTT,1.87
7,AGTCCAAGTTCACTAGGTAACGTAAGATTCAGCT,1.17
8,CGTCAAAGCTCAACTAAGGTAACGTAAAGCACGC,0.83
9,TTACGAAGGTGAAAGGTCGTTGATGCACGCCTTG,5.13
10,CATACAGGGTCCGCTAGGCCAGAGTAGGGACGGC,-0.535
11,CCTACTGGGCCATTCAGAGGTCATTGATCATATG,4.59
12,ATCGAATGGTCGAAGGTGAGTATACCCACCCGAA,0.334
13,TAGCCTAGGACATGCGGGCCAGTATAGTGTCGGC,-0.797
14,GCTGCTAGGTCAGGATGGTCAGCTAACGGGTACG,0.555
15,CCTCGGAGGACAGAAGGTCAGATCTGTCCGCTTT,1.98
16,ATCTCTAGGTAAAGTTCATTGAAAGATCGATAGA,2.76
17,CAGCCTAGGTGAGGGCCAGTATAGGAGGAACGTT,-0.402
18,GCTGCTAGGTCAGGTTGGTCAACTAACGGGTACG,0.842
19,CGTCGGAGGACAACAGGAGGTCAGAGCTGCCAGA,2.58

# Test system: RARa homodimer (NR concentration 270 nM)
# Assay: as above
# Summary of the method: as §1
row,Sequence,PBM binding z-score
1,CAAGCTAGGTCAAGAGGTCAAAGTCCGCTTCCCG,3.04
2,TTACCAAGGTGAAAGGTCGTTGAGGCACGCCTTG,0.265
3,CCTGCTAGGTCTATGGTCAGCTAAAGCAGCTCGC,-0.766
4,AGTCATAGTTCACTAGGTAACGTAAGATTCAGCT,0.337
5,ACTAGTTGGTAAGCTGAGGTCACACACAATTCGG,1.2
6,GCTGCTAGGTCAGGTTGGTCGGCTAACGGGTACG,-0.865
7,CCTACTGGGCCAAGGTCTTTGATCAGTCAAAGCA,-0.879
8,ATATGAAGGTTATCGGGTCATTCAGTTTGCGCAT,0.435
9,GCTGCTAGGTCAGGTTGGTCTGCTAACGGGTACG,0.182
10,CTCGAAAGGTCGGTTGAGGTGAGTAAACGGATAA,0.141
11,CGTCGGAGGACAGAAGGTCAGAGCTGTCCGCTTT,0.257
12,AGTCAAAGTTCACGAGGTAACGTAAGATTCAGCT,1.29
13,ATATGTAGCTTAAGGGTCATTCAGGTTGGTTCGC,0.894
14,CCGACTGGGCCATTCAGAGGTCATTGATCATATG,-0.131
15,ATCTCTAGGTAAAGTTCAGCGAAAGATCGATAGA,0.708
16,CGTCCAAGGTCAGCAGGTCACTGAAAGCGACGTG,2.7
17,TAGCCTAGGTCAGATCGGGGCAGTATACGCTATA,-0.404
18,CGTCCAAGGTCAACAGGTCAGTGAAAGCGACGTG,1.34
19,CGTCAAAGTTCAACTAAGTTAACGTAAAGCACGC,2.57
20,TCTAGGAGGACACGAAGGTCAGAGCTTTCCAGAG,-0.482

row,Sequence,PBM binding z-score
1,AGTCAAAGTTCACGACGAGGTAACGTAAAGCACG,1.23
2,CAAACTAGGTCACGAAAGGTCAACGTCGAATGAC,4.53
3,AGTCAAATTTCACTAGGTAACGTAAGATTCAGCT,1.44
4,CGAACTAGGTCAGAACAGGACAGTTAAGGATGAT,0.874
5,GATACAGAGTCAGCTAGAGGCCAGAGTATGGAAA,-0.438
6,CCCCGGAGGACAGAAGGTCAGAGCTGTCCGCTTT,0.0931
7,AGTCCAAGTTCACTAGGTAACGTAAGATTCAGCT,0.555
8,CGTCAAAGCTCAACTAAGGTAACGTAAAGCACGC,-0.0738
9,TTACGAAGGTGAAAGGTCGTTGATGCACGCCTTG,0.203
10,CATACAGGGTCCGCTAGGCCAGAGTAGGGACGGC,-0.0023
11,CCTACTGGGCCATTCAGAGGTCATTGATCATATG,0.867
12,ATCGAATGGTCGAAGGTGAGTATACCCACCCGAA,0.141
13,TAGCCTAGGACATGCGGGCCAGTATAGTGTCGGC,-0.552
14,GCTGCTAGGTCAGGATGGTCAGCTAACGGGTACG,-0.167
15,CCTCGGAGGACAGAAGGTCAGATCTGTCCGCTTT,0.321
16,ATCTCTAGGTAAAGTTCATTGAAAGATCGATAGA,2.29
17,CAGCCTAGGTGAGGGCCAGTATAGGAGGAACGTT,-0.758
18,GCTGCTAGGTCAGGTTGGTCAACTAACGGGTACG,-0.0438
19,CGTCGGAGGACAACAGGAGGTCAGAGCTGCCAGA,0.114
